Experimental data as given in PubChem BioAssay AID1159580 (chemical genetic matrix, 2015).
Several values for one entry are separate records, joined by “and”; a condition that tells them apart may be missing. Identical values can stand only once. About 2,000 (36%) of roughly 5,500 compounds were called active. Roughly 18% stayed inconclusive and do not appear here. No stated cut-off is given here; in the data, active means normalized growth mostly below about 0.91 (no sharp cut-off); inconclusive means no clear call, values can overlap the other calls; inactive means mostly above about 0.92. The list shows a part of the results.

Test: chemical genetic growth profiling, strain panel (AID 1159580);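 further: tested at 20 µM; growth read once vehicle control cultures reached saturation at 30 °C; 1 = growth at the plate median or of vehicle wells; lower values mean less growth of the strain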
Conditions: S. cerevisiae deletion strains, growth OD
[1] = locus YBR229C, strain ROT2, active compounds read low
[2] = locus YDL101C, strain DUN1, active compounds read low
[3] = locus YDR150W, strain NUM1, active compounds read low
[4] = locus YHR030C, strain SLT2, active compounds read low
[5] = locus YJR043C, strain POL32, active compounds read low
[6] = locus YJR075W, strain HOC1, active compounds read low
[7] = locus YLR039C, strain RIC1, active compounds read low
[8] = locus YLR262C, strain YPT6, active compounds read low
[9] = locus YPL241C, strain CIN2, active compounds read low

Measured: normalized growth

CC1(C)CC23C(=O)CCC(O)C2(C)CCC13 (stereo not drawn)
inactive: locus YAL021C, strain ccr4, active compounds read low 0.956 | locus YAL026C, strain drs2, active compounds read low 0.989 | locus YAL030W, strain snc1, active compounds read low 0.979 | locus YBL061C, strain skt5, active compounds read low 0.99 | locus YBR009C, strain hhf1, active compounds read low 1.02 | locus YBR021W, strain FUR4, active compounds read low 0.995 | locus YBR023C, strain chs3, active compounds read low 0.993 | locus YBR171W, strain sec66, active compounds read low 0.974 | [1] 1.01 | locus YBR231C, strain swc5, active compounds read low 1.01 | locus YBR279W, strain paf1, active compounds read low 0.987 | locus YCL011C, strain gbp2, active compounds read low 0.979 | locus YCL016C, strain dcc1, active compounds read low 0.967 | locus YCL029C, strain bik1, active compounds read low 1 | locus YCL069W, strain vba3, active compounds read low 0.984 | locus YCR088W, strain abp1, active compounds read low 0.985 | locus YDL005C, strain med2, active compounds read low 0.97 | locus YDL035C, strain GPR1, active compounds read low 1.01 | locus YDL040C, strain nat1, active compounds read low 0.991 | locus YDL074C, strain BRE1, active compounds read low 1.05 | [2] 1.04 | locus YDL185W, strain tfp1, active compounds read low 1.01 | locus YDL192W, strain arf1, active compounds read low 1 | locus YDR001C, strain nth1, active compounds read low 0.986 | locus YDR069C, strain doa4, active compounds read low 0.967 | locus YDR101C, strain arx1, active compounds read low 0.983 | locus YDR137W, strain rgp1, active compounds read low 0.974 | [3] 1 | locus YDR159W, strain sac3, active compounds read low 0.988 | locus YDR162C, strain NBP2, active compounds read low 1.01 | locus YDR195W, strain ref2 0.957 | locus YDR297W, strain sur2, active compounds read low 1.01 | locus YDR318W, strain mcm21, active compounds read low 1 | locus YDR334W, strain swr1, active compounds read low 0.978 | locus YDR335W, strain msn5, active compounds read low 0.989 | locus YDR388W, active compounds read low 1.02 | locus YDR392W, strain spt3, active compounds read low 0.939 | locus YDR502C, strain sam2, active compounds read low 1.03 | locus YEL003W, strain gim4, active compounds read low 0.989 | locus YEL037C, strain rad23, active compounds read low 0.981 | locus YEL061C, strain CIN8 (second series), active compounds read low 0.985 | locus YER015W, strain faa2, active compounds read low 0.989 | locus YER016W, strain bim1, active compounds read low 0.961 | locus YER110C, active compounds read low 1.03 | locus YER111C, strain swi4, active compounds read low 0.971 | locus YER155C, strain BEM2 (second series), active compounds read low 0.985 | locus YER155C, strain BEM2, active compounds read low 1 | locus YER167W, strain BCK2, active compounds read low 0.997 | locus YFR010W, strain ubp6, active compounds read low 1 | locus YGL078C, strain dbp3, active compounds read low 1.02 | locus YGL086W, strain mad1, active compounds read low 1.01 | locus YGL167C, strain pmr1, active compounds read low 0.976 | locus YGL173C, strain kem1, active compounds read low 0.978 | locus YGL227W, strain vid30, active compounds read low 0.983 | locus YGL240W, strain doc1, active compounds read low 1.01 | locus YGL248W, strain PDE1, active compounds read low 1.06 | locus YGL253W, strain hxk2, active compounds read low 0.984 | locus YGR135W, strain pre9, active compounds read low 1.08 | locus YGR252W, strain gcn5, active compounds read low 1.05 | locus YHR013C, strain ard1, active compounds read low 0.952 | locus YHR027C, strain rpn1, active compounds read low 0.987 | [4] 1 and 1.03 | locus YHR079C, strain IRE1 (second series), active compounds read low 1.01 | locus YHR079C, strain IRE1, active compounds read low 1.04 | locus YHR094C, strain hxt1, active compounds read low 1.01 | locus YHR129C, strain ARP1, active compounds read low 1.01 | locus YHR142W, strain chs7, active compounds read low 0.96 | locus YHR200W, strain rpn10, active compounds read low 1.02 | locus YIL066C, strain RNR3, active compounds read low 1.01 | locus YIL073C, strain SPO22, active compounds read low 1.08 | locus YIL125W, strain kgd1, active compounds read low 0.998 | locus YIR030C, strain dcg1, active compounds read low 1.02 | locus YJL092W, strain hpr5, active compounds read low 0.994 | locus YJL095W, strain BCK1 (second series), active compounds read low 0.98 | locus YJL095W, strain BCK1, active compounds read low 1.1 and 1.04 | locus YJL115W, strain asf1, active compounds read low 0.97 | locus YJL129C, strain trk1, active compounds read low 0.955 | locus YJL134W, strain LCB3, active compounds read low 1.01 | locus YJL154C, strain vps35, active compounds read low 0.969 | locus YJL164C, strain tpk1, active compounds read low 0.997 | locus YJL166W, strain qcr8, active compounds read low 1.01 | locus YJL168C, strain set2, active compounds read low 0.996 | locus YJL187C, strain SWE1 (second series), active compounds read low 1.05 | [5] 0.983 | locus YJR066W, strain TOR1, active compounds read low 0.972 | [6] 1.03 | locus YKL009W, strain mrt4, active compounds read low 1.03 | locus YKL068W, active compounds read low 1 | locus YKL085W, strain MDH1 (second series), active compounds read low 1.01 | locus YKL085W, strain MDH1, active compounds read low 1.01 | locus YKL160W, strain elf1, active compounds read low 0.974 | locus YKL190W, strain CNB1, active compounds read low 1.01 | locus YKR001C, strain vps1, active compounds read low 1.04 | locus YKR026C, strain gcn3, active compounds read low 0.99 | locus YKR091W, strain srl3, active compounds read low 0.989 | locus YLL001W, strain dnm1, active compounds read low 0.99 | locus YLL026W, active compounds read low 0.994 | locus YLL041C, strain sdh2, active compounds read low 0.985 | locus YLR027C, strain aat2, active compounds read low 0.992 | [7] 1.13 | locus YLR058C, strain SHM2, active compounds read low 1.03 | locus YLR102C, strain apc9, active compounds read low 1 | locus YLR113W, strain HOG1, active compounds read low 1.03 | locus YLR221C, strain rsa3, active compounds read low 1.01 | locus YLR258W, strain gsy2, active compounds read low 0.984 | locus YLR262C, strain YPT6 (second series), active compounds read low 1.01 | [8] 1.07 | locus YLR268W, strain sec22, active compounds read low 0.995 | locus YLR320W, strain mms22, active compounds read low 0.997 | locus YLR330W, strain CHS5, active compounds read low 1.02 | locus YLR342W, strain FKS1 (second series), active compounds read low 1.01 | locus YLR342W, strain FKS1, active compounds read low 0.977 | locus YLR357W, strain rsc2, active compounds read low 0.956 | locus YLR370C, strain arc18, active compounds read low 0.981 | locus YLR371W, strain rom2, active compounds read low 0.995 | locus YLR384C, strain iki3, active compounds read low 0.952 | locus YLR418C, strain cdc73, active compounds read low 1.05 | locus YML016C, strain PPZ1, active compounds read low 1.02 | locus YML032C, strain rad52, active compounds read low 1.01 | locus YML120C, strain ndi1, active compounds read low 0.984 | locus YML124C, strain tub3, active compounds read low 1 | locus YMR058W, strain fet3, active compounds read low 0.987 | locus YMR078C, strain ctf18, active compounds read low 1.02 | locus YMR125W, strain sto1, active compounds read low 0.986 | locus YMR129W, active compounds read low 0.981 | locus YMR205C, strain PFK2, active compounds read low 0.999 | locus YMR223W, strain ubp8, active compounds read low 1.02 | locus YMR231W, strain pep5, active compounds read low 0.991 | locus YMR307W, strain GAS1, active compounds read low 1.08 | locus YNL067W, strain RPL9B, active compounds read low 1.03 | locus YNL071W, strain lat1, active compounds read low 0.991 | locus YNL183C, strain NPR1, active compounds read low 0.973 | locus YNL209W, strain ssb2, active compounds read low 0.988 | locus YNL233W, strain BNI4, active compounds read low 1.06 | locus YNL248C, strain rpa49, active compounds read low 0.951 | locus YNL250W, strain rad50, active compounds read low 1.02 | locus YNL271C, strain bni1, active compounds read low 0.999 | locus YNL298W, strain CLA4, active compounds read low 1.01 | locus YNL307C, strain MCK1, active compounds read low 1.02 | locus YNL322C, strain KRE1 (second series), active compounds read low 1 | locus YNR049C, strain mso1, active compounds read low 0.972 | locus YNR052C, strain pop2, active compounds read low 1.03 | locus YOL012C, strain htz1 1.22 | locus YOL147C, strain pex11, active compounds read low 1.02 | locus YOR001W, strain rrp6, active compounds read low 1.02 | locus YOR061W, strain CKA2, active compounds read low 1.01 | locus YOR069W, strain VPS5, active compounds read low 1.01 | locus YOR070C, strain gyp1, active compounds read low 0.987 | locus YOR080W, strain dia2, active compounds read low 0.981 | locus YOR083W, strain WHI5, active compounds read low 0.979 | locus YOR106W, strain vam3, active compounds read low 0.962 | locus YOR136W, strain idh2, active compounds read low 1.01 | locus YOR144C, strain elg1, active compounds read low 1.01 | locus YOR184W, strain ser1, active compounds read low 0.994 | locus YOR231W, strain MKK1, active compounds read low 1.05 | locus YOR265W, strain rbl2, active compounds read low 1 | locus YOR270C, strain vph1, active compounds read low 0.976 | locus YOR290C, strain snf2, active compounds read low 0.977 | locus YOR316C, strain cot1, active compounds read low 1.01 | locus YPL051W, strain arl3, active compounds read low 0.987 | locus YPL078C, strain atp4, active compounds read low 0.981 | locus YPL106C, strain sse1, active compounds read low 0.97 | locus YPL240C, strain hsp82, active compounds read low 1 | [9] 1.01 | locus YPL256C, strain CLN2, active compounds read low 1.04 | locus YPR119W, strain clb2, active compounds read low 1 | locus YPR141C, strain kar3, active compounds read low 1 | locus YPR163C, strain tif3, active compounds read low 1.01 | locus YPR167C, strain met16, active compounds read low 1.03 | strain wtn01, active compounds read low 0.984

Cc1cc(S(=O)(=O)NCCNc2nccc(C(F)(F)F)n2)c(C)cc1Cl
inactive: locus YAL013W, strain DEP1, active compounds read low 1.01 | [1] 1.02 | locus YCL061C, strain MRC1, active compounds read low 1.01 | [2] 1.01 | locus YDL134C, strain PPH21, active compounds read low 0.998 | [3] 0.933 | locus YEL061C, strain CIN8, active compounds read low 1.02 | locus YGR078C, strain PAC10, active compounds read low 1 | locus YGR229C, strain SMI1, active compounds read low 1.02 | [4] 0.957 | locus YHR087W, strain rtc3, active compounds read low 1.01 | [5] 1.01 | [6] 1 | [7] 0.991 | locus YLR058C, strain SHM2 (second series), active compounds read low 1.02 | locus YLR085C, strain ARP6, active compounds read low 1.01 | [8] 1.01 | locus YML094W, strain GIM5, active compounds read low 0.992 | locus YMR219W, strain ESC1, active compounds read low 1.01 | locus YMR263W, strain SAP30, active compounds read low 0.921 | locus YNL153C, strain GIM3, active compounds read low 1.02 | locus YNL298W, strain CLA4 (second series), active compounds read low 0.982 | locus YNL322C, strain KRE1, active compounds read low 1.01 | locus YNR030W, strain Alg12, active compounds read low 1.02 | locus YOL006C, strain TOP1, active compounds read low 1.02 | locus YPL055C, strain LGE1, active compounds read low 1.01 | [9] 1.06 | locus YPR135W, strain CTF4, active compounds read low 0.966
